Compound activity as filed in PubChem BioAssay.
D2 ag-1 = Beta-Arrestin HTS for Positive Allosteric Modulators of the Human D2 Dopamine Receptor: Agonists | D(2) dopamine receptor (Homo sapiens), P14416 | DiscoveRx PathHunter D2 beta-arrestin, luminescence, 90 min; 100% = 57 uM dopamine signal | activation, % (test concentration not listed) | actives 0.084% (n = 360,000); in the data active means activation above about 40%
Target sequence (P14416 whole entry, looked up): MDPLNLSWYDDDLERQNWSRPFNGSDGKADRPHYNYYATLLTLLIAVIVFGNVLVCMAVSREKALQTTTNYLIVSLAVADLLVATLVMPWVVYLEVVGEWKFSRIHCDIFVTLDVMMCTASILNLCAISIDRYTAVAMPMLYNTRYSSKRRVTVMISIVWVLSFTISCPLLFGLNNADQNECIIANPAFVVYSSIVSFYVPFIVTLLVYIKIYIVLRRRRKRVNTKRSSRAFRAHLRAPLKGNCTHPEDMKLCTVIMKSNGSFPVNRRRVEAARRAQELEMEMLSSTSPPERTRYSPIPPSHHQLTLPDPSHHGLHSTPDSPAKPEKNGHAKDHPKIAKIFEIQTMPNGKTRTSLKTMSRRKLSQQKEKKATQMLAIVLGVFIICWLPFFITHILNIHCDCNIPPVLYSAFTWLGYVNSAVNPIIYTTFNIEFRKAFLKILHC
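Agonist mode: compounds alone added to overnight-plated D2 PathHunter cells for 90 min at 37 C, with 57 uM final dopamine (EC100) defining full response. Beta-arrestin recruitment detected by chemiluminescent reagent, read after 1 h at ambient temperature.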
D2 PAM-1 = Beta-Arrestin HTS for Positive Allosteric Modulators of the Human D2 Dopamine Receptor: Potentiators; D(2) dopamine receptor (Homo sapiens), P14416; DiscoveRx D2 beta-arrestin cells, luminescence, 90 min; 100% = 57 uM dopamine signal; potentiation, % (no concentration beside the values); actives 0.23% (n = 360,000); AID 624464, 2012; in the data active means potentiation above about 50%
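D2 cells co-treated with compound plus 50 nM dopamine (EC20) for 90 min at 37 deg C to detect potentiation. Beta-arrestin recruitment was read as enzyme-fragment luminescence after 1 h at ambient temperature. Full response was set by 57 uM dopamine.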
D2 ag-2 = HTS Assay for Allosteric Agonists of the Human D2 Dopamine Receptor: Primary Screen for Agonists. HEK293 T-REx D2 cells, calcium flux agonist mode. activation, % at 2 µM. actives 0.53% (n = 340,000). AID 485358, 2010;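 active means activation over 3 SD above normal in the single-dose calcium agonist read, cut at about 30% in these data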
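HEK293 Trex D2 cells, tetracycline-induced, o/n 30 C 5% CO2; no-wash Ca dye, RT 30–90 min; 10-cycle baseline, 23 nl cpd added, kinetic Ca read 180 s; agonist hits = positive Ca response.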
D2 antag = HTS Assay for Allosteric Antagonists of the Human D2 Dopamine Receptor: Primary Screen for Antagonists; D(2) dopamine receptor (Homo sapiens), P14416; actives 2% (n = 340,000); AID 485344, 2010; inhibition, % at 10 µM; HEK293 TREx D2 cells, calcium flux, dopamine EC80; in the data active means inhibition above about 30%; inactive means below that, where a call was filed
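Read-out: kinetic calcium fluorescence (1 cycle/s) in inducible HEK293 T-REx D2 cells after an EC80 dopamine addition that followed 180 s compound preincubation. Loss of the dopamine response indicates antagonism.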
D2 PAM-2 = HTS Assay for Positive Allosteric Modulators of the Human D2 Dopamine Receptor: Primary Screen for Potentiators; D(2) dopamine receptor (Homo sapiens), P14416; HEK293 T-REx D2, calcium flux, EC20 dopamine potentiation; potentiation, % at 10 µM; actives 0.34% (n = 340,000); AID 485347, 2010;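 active means potentiation over 3 SD above the plate norm, cut at about 30% in these data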
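Tetracycline-induced Hek293 Trex D2 cells, force-coupled to calcium, loaded with no-wash calcium dye. Compound added with 180 s kinetic read for agonism, then EC20 dopamine and a further 180 s read for potentiation.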
Of the large screens only hits and unclear results are named; the others gave an inactive call; ! = not active in a repeat. In the library only some 2.4% were active in any assay of this set; here they are far more common.

Cc1ccc(C)c(Cn2c(=O)cc(C)c3c(C)nn(-c4cccc(F)c4)c32)c1	none (no result: D2 ag-1, D2 PAM-1, D2 antag)
CCOC(=O)CCCc1c[nH]c2ccccc12	none
COc1ccc(NC(=O)c2cnn(-c3ccc(C)cc3)c2-n2cccc2)cc1Cl	none (no result: D2 ag-1, D2 PAM-1, D2 antag)
CS(=O)(=O)Nc1cccc(C2=NN(S(=O)(=O)c3ccc(F)cc3)C(c3cccs3)C2)c1 (stereo not given)	D2 antag 31
CCOC(=O)C1(CCOc2ccccc2)CCN(Cc2ccncc2)CC1	none
Cc1nn(Cc2ccccc2)c(C)c1/C=N/NC(=O)CNc1cccc(C(F)(F)F)c1	none
CCCCS(=O)(=O)N1C2=NC(C(=O)OC)=C(C(=O)OC)[C@@H]3N(C)c4ccc(OC)cc4[C@]23C[C@H]1C(=O)OC	D2 antag 34
Cn1cccc1/C=N/n1c(-c2ccco2)n[nH]c1=S	none
COc1ccc(N2CCN(CCCNC(=O)c3cc4sccc4n3C)CC2)cc1	D2 ag-2 38, D2 antag 40
COc1cccc(CSc2nc(-c3ccccc3F)nc3c2Cc2c(CO)cnc(C)c2O3)c1	none (no result: D2 ag-1, D2 PAM-1, D2 ag-2, D2 antag)
N#CCCN1CCN(S(=O)(=O)c2cc(Cl)ccc2Cl)CC1	D2 PAM-2 37.2
CCOC(=O)c1cc(-c2ccccc2)n(-c2cccc(C(=O)N(C)c3ccc(C)cc3)c2)c1C	none (no result: D2 ag-1, D2 PAM-1, D2 antag)
COc1cc(C(=O)NCc2ccc(OCCN(C)C)cc2)cc(OC)c1OC	D2 antag 72
Cc1cc(NC(=O)CSc2nnc(-c3cccs3)n2N)no1	D2 antag 39
Cc1cccc(C(=O)N2CCc3cc(CNC(=O)c4ccnn4C)ccc32)c1	none (no result: D2 ag-1, D2 PAM-1, D2 antag)
OC(CN1CCN(c2ccccc2)CC1)Cn1c2ccccc2c2ccccc21 (stereo not given)	none
COc1cc(NS(=O)(=O)c2cc3[nH]c(=O)[nH]c3cc2C)cc(OC)c1OC	none (no result: D2 ag-1, D2 PAM-1, D2 ag-2, D2 antag)
O=C(Nc1cccc(Cl)c1)c1ccc(NCCCN2CCOCC2)c([N+](=O)[O-])c1	none
CC(C)c1ccccc1NC(=S)N1CCN(Cc2ccc3c(c2)OCO3)CC1	D2 antag 33
Cc1ccc2c(c1)[nH]c1c(N3CCN(Cc4ccccc4)CC3)ncnc12	none
CCOc1ccc(CCNC(=O)Cn2ncn3nc(-c4ccc(OC)cc4)cc3c2=O)cc1	none
CC(=O)O[C@]1(C(C)=O)CC[C@H]2[C@@H]3C=C(Cl)C4=CC(=O)[C@@H]5C[C@@H]5[C@]4(C)[C@H]3CC[C@@]21C	D2 antag 40
O=C(Cn1cc([N+](=O)[O-])cn1)N1CCc2ccccc21	none
COC(=O)c1cc2sccc2n1CC(=O)Nc1ccc(OC)c(OC)c1	none (no result: D2 ag-1, D2 PAM-1, D2 antag, D2 PAM-2)
COc1ccc(-c2cc(N)n(S(=O)(=O)c3c(F)c(F)c(F)c(F)c3F)n2)cc1OC	D2 antag 35
CSc1cccc(NC(=O)/C=C/c2ccc(Cl)cc2)c1	D2 antag 70
CS(=O)(=O)N(CC(=O)Nc1ccc(Br)cc1)c1ccccc1Br	none (no result: D2 ag-1, D2 PAM-1, D2 antag)
O=C(NCCSc1c[nH]c2ccccc12)c1ccccc1Cl	none (no result: D2 ag-1, D2 PAM-1, D2 antag)
NC(=Nc1ccc(Cl)cc1)c1ccccc1	D2 antag 34
C=CCOc1ccc(C=Nc2ccc(OC)cc2)c(O)c1	D2 PAM-2 48
CC(C)OCCCNC(=O)c1ccc2c(c1)NC(=O)c1ccccc1S2	D2 PAM-2 36.6!
O=C(Nc1nnc(-c2ccccc2F)s1)C1CCCO1 (stereo not given)	D2 antag 40
O=C(c1cc2ccccc2o1)N1CCN(C/C=C/c2ccccc2)CC1	D2 antag 77.0
CC(C)c1ccc(NC2CCCN(C(=O)c3cccnc3)C2)cc1 (stereo not given)	none
COc1ccc(OCCCC(=O)Nc2nncs2)cc1	D2 PAM-2 38.8
CC(=O)c1ccc(NC(=O)c2cn(-c3ccccc3)nc2-c2ccncc2)cc1	D2 PAM-2 34.8
